Data: PubChem BioAssay AID1159580 (chemical genetic matrix, 2015)
Several values for one entry are separate records, joined by “and”; a condition that tells them apart may be missing. Identical values can stand only once. In all, about 5,500 compounds went through this assay and about 2,000 (36%) were called active. About 18% were inconclusive and are not listed. No stated cut-off is given here; in the data, active means normalized growth mostly below about 0.91 (no sharp cut-off); inconclusive means no clear call, values can overlap the other calls; inactive means mostly above about 0.92. The list shows a part of the results.

Assay: chemical genetic growth profiling, strain panel (AID 1159580);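 further: tested at 20 µM; growth read once vehicle control cultures reached saturation at 30 °C; 1 = growth at the plate median or of vehicle wells; lower values mean less growth of the strain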
Details: S. cerevisiae deletion strains, growth OD

Measured: normalized growth

C[C@]12CCC(=O)C=C1CCC1C2CC[C@@]2(C)C1CC[C@@H]2O (some centres not stated)
inactive: locus YAL013W, strain DEP1, active compounds read low 1.01 | locus YAL021C, strain ccr4, active compounds read low 0.967 | locus YAL026C, strain drs2, active compounds read low 1 | locus YAL030W, strain snc1, active compounds read low 0.997 | locus YBL061C, strain skt5, active compounds read low 0.987 | locus YBR009C, strain hhf1, active compounds read low 0.99 | locus YBR021W, strain FUR4, active compounds read low 0.97 | locus YBR023C, strain chs3, active compounds read low 0.988 | locus YBR171W, strain sec66, active compounds read low 0.969 | locus YBR229C, strain ROT2, active compounds read low 1.02 | locus YBR231C, strain swc5, active compounds read low 0.99 | locus YBR279W, strain paf1, active compounds read low 0.998 | locus YCL011C, strain gbp2, active compounds read low 0.993 | locus YCL016C, strain dcc1, active compounds read low 0.988 | locus YCL029C, strain bik1, active compounds read low 1.02 | locus YCL061C, strain MRC1, active compounds read low 0.993 | locus YCL069W, strain vba3, active compounds read low 0.999 | locus YCR088W, strain abp1, active compounds read low 1 | locus YDL005C, strain med2, active compounds read low 0.989 | locus YDL035C, strain GPR1, active compounds read low 0.988 | locus YDL040C, strain nat1, active compounds read low 0.985 | locus YDL074C, strain BRE1, active compounds read low 0.995 | locus YDL101C, strain DUN1, active compounds read low 1.01 | locus YDL134C, strain PPH21, active compounds read low 1.03 | locus YDL185W, strain tfp1, active compounds read low 1.03 | locus YDL192W, strain arf1, active compounds read low 1.03 | locus YDR001C, strain nth1, active compounds read low 0.996 | locus YDR069C, strain doa4, active compounds read low 0.977 | locus YDR101C, strain arx1, active compounds read low 1.01 | locus YDR137W, strain rgp1, active compounds read low 0.96 | locus YDR150W, strain NUM1, active compounds read low 1.03 | locus YDR159W, strain sac3, active compounds read low 0.963 | locus YDR162C, strain NBP2, active compounds read low 0.996 | locus YDR195W, strain ref2 1.01 | locus YDR297W, strain sur2, active compounds read low 0.993 | locus YDR318W, strain mcm21, active compounds read low 1.02 | locus YDR334W, strain swr1, active compounds read low 1.01 | locus YDR335W, strain msn5, active compounds read low 0.989 | locus YDR388W, active compounds read low 1.03 | locus YDR392W, strain spt3, active compounds read low 0.934 | locus YDR502C, strain sam2, active compounds read low 1.01 | locus YEL003W, strain gim4, active compounds read low 0.983 | locus YEL037C, strain rad23, active compounds read low 0.994 | locus YEL061C, strain CIN8 (second series), active compounds read low 0.988 | locus YEL061C, strain CIN8, active compounds read low 1.02 | locus YER015W, strain faa2, active compounds read low 0.995 | locus YER016W, strain bim1, active compounds read low 0.989 | locus YER110C, active compounds read low 1.04 | locus YER111C, strain swi4, active compounds read low 0.986 | locus YER155C, strain BEM2 (second series), active compounds read low 0.981 | locus YER155C, strain BEM2, active compounds read low 1.01 | locus YER167W, strain BCK2, active compounds read low 1.05 | locus YFR010W, strain ubp6, active compounds read low 1 | locus YGL078C, strain dbp3, active compounds read low 0.985 | locus YGL086W, strain mad1, active compounds read low 1.03 | locus YGL167C, strain pmr1, active compounds read low 0.964 | locus YGL173C, strain kem1, active compounds read low 0.967 | locus YGL227W, strain vid30, active compounds read low 0.992 | locus YGL240W, strain doc1, active compounds read low 0.965 | locus YGL248W, strain PDE1, active compounds read low 1.02 | locus YGL253W, strain hxk2, active compounds read low 0.991 | locus YGR078C, strain PAC10, active compounds read low 1.02 | locus YGR135W, strain pre9, active compounds read low 1.01 | locus YGR229C, strain SMI1, active compounds read low 1.04 | locus YGR252W, strain gcn5, active compounds read low 1.01 | locus YHR013C, strain ard1, active compounds read low 1.02 | locus YHR027C, strain rpn1, active compounds read low 0.997 | locus YHR030C, strain SLT2, active compounds read low 1.03 and 1.13 | locus YHR079C, strain IRE1 (second series), active compounds read low 1.02 | locus YHR079C, strain IRE1, active compounds read low 0.993 | locus YHR094C, strain hxt1, active compounds read low 1.03 | locus YHR129C, strain ARP1, active compounds read low 1.03 | locus YHR142W, strain chs7, active compounds read low 0.991 | locus YHR200W, strain rpn10, active compounds read low 1.03 | locus YIL066C, strain RNR3, active compounds read low 1.01 | locus YIL073C, strain SPO22, active compounds read low 1.09 | locus YIL125W, strain kgd1, active compounds read low 1.03 | locus YIR030C, strain dcg1, active compounds read low 1.03 | locus YJL092W, strain hpr5, active compounds read low 0.997 | locus YJL095W, strain BCK1 (second series), active compounds read low 0.987 | locus YJL095W, strain BCK1, active compounds read low 1.02 and 0.998 | locus YJL115W, strain asf1, active compounds read low 0.994 | locus YJL129C, strain trk1, active compounds read low 0.963 | locus YJL134W, strain LCB3, active compounds read low 1.02 | locus YJL154C, strain vps35, active compounds read low 0.997 | locus YJL164C, strain tpk1, active compounds read low 1.01 | locus YJL166W, strain qcr8, active compounds read low 0.986 | locus YJL168C, strain set2, active compounds read low 1.02 | locus YJL187C, strain SWE1 (second series), active compounds read low 1 | locus YJL187C, strain SWE1, active compounds read low 0.992 | locus YJR043C, strain POL32, active compounds read low 1.02 | locus YJR066W, strain TOR1, active compounds read low 0.999
